Screens from PubChem.
Most compounds without a hit are left out; they make up all but 4% or so of the library.
Peg3 prom inh = Peg3 promoter-driven luciferase inhibitors, primary screen, cell-based, HeLa, luciferase luminescence; inhibition, % at 20 µM; AID 588405, 2011; actives 1.7% (n = 360,000); HeLa PEG-Prom luciferase reporter, overnight;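 active means inhibition of at least 50% at 20 µM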
TROY NFkB inh = inhibitors of TROY-driven NF-kB signaling, primary screen, Q293 LMP1-TROYcd cells, NF-kB luciferase, uHTS | Q293 LMP1-TROYcd NF-kB luciferase reporter, 4 h | inhibition, % at 10 µM | actives 0.98% (n = 360,000) | AID 1347056, 2019;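 active means compounds whose plate-normalised and pattern-corrected inhibition of the luciferase reporter signal at the single screening dose is 50% or more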
KKLEB cytotox = cytotoxicity in KKLEB CF airway cells, primary screen, cytotoxicity control for CF NF-kB inhibitor project, cell-based, uHTS, fluorescence assay plates; activity change (cytotoxicity), % at 5 µM; KKLEB CF airway cells viability, ATPlite luminescence, overnight; active compounds read low; cells stimulated with P. aeruginosa culture filtrate; AID 602141, 2011; actives 0.36% (n = 360,000);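 active means corrected activity change at or below -50% at 5 µM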
TWEAK-Fn14 inh = inhibitors of TWEAK-Fn14 signaling, primary screen, luciferase reporter cells, uHTS; TWEAK-stimulated Fn14 reporter cells, luciferase luminescence, 8 h; inhibition, % at 10 µM; actives 2% (n = 360,000); in the data active means inhibition above about 50%
CF NFkB inh = inhibitors of PAF-induced NF-kB signaling, primary screen, cell-based, GFP fluorescence, uHTS. KKLEB NF-kB-GFP reporter, GFP fluorescence overnight. inhibition, % at 5 µM. actives 0.86% (n = 360,000);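 active means at least 50% inhibition at 5 µM, scaled per plate between neutral and stimulator controls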;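 further: PAF is a Pseudomonas aeruginosa culture filtrate used as stimulus; plate controls were PAF-stimulated DMSO wells for no effect and unstimulated DMSO wells for full effect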
HIF-2a block = HIF-2a reporter inhibitors, primary screen, luminescence, 786-0 RCC cells; 786-0 RCC cells HIF-2a reporter, luciferase luminescence, overnight; inhibition, % at 18.8 µM; actives 0.72% (n = 360,000); AID 624352, 2012;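 active means inhibition of the luminescence signal of 40% or more relative to plate controls, in a single-dose primary screen at 18.75 µM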
* hit, by the source's call; x = no result given.

SMILES	Peg3 prom inh	TROY NFkB inh	KKLEB cytotox	TWEAK-Fn14 inh	CF NFkB inh	HIF-2a block
Cc1ccccc1OCC(=O)Nc1sc2c(c1C#N)CC(C)(C)NC2(C)C	8	7	-7	31	10	10
O=C(CNC(=O)c1cccs1)c1ccc(Br)cc1	-357	-7	2	55*	-1	-215
Cc1ccc2nc(NC(=S)NC(=O)c3cccs3)sc2c1	-187	54*	-9	43	-16	-181
O=C(Nc1nc2c(s1)CN(Cc1ccccc1)CC2)C1CCC1	-94	-22	-10	4	-27	-134
Cc1ccc(S(=O)(=O)N2C[C@@H]3[C@H]4CC[C@H](C4)[C@@H]3[C@@H](C)[C@@H]2c2ccn(Cc3ccccc3)c2)cc1	12	-10	-5	8	12	0
Cc1cccn2cc(-c3ccc(Cl)cc3)nc12	-83	9	1	53*	-35	-147
COc1cccc(/C=N/NC(=O)C(=O)N/N=C/c2cccc(OC)c2O)c1O	17	9	-11	-16	12	6
COCCN1C[C@@H](CO)O[C@@H](n2cnc3c(NC(C)C)ncnc32)C1	0	11	-8	-14	-6	9
CCc1c(C2(O)CCCCC2)[nH]c2cc(C(F)(F)F)ccc12	67*	51*	5	30	27	14
CCCC(=O)Nc1ccccc1NC(=O)CN(C)S(=O)(=O)c1ccccc1	-5	-1	4	-1	-6	9
O=C(CCNS(=O)(=O)c1ccc(OC(F)(F)F)cc1)N1CCN(C/C=C/c2ccccc2)CC1	30	12	-6	26	-10	-1
CCCCN(CC)C(=S)Nc1ccc2nc(N3CCN(C)CC3)cc(C)c2c1	-22	68*	-9	55*	0	-29
O=S(=O)(Nc1ccc(-n2cccc2)cc1)c1ccc(Cl)c(Cl)c1	19	55*	0	-26	-36	17
CCc1cc(C(=O)O)c(NC(=O)C(c2ccccc2)c2ccccc2)s1	15	19	-66*	4	-2	15
COc1ccc(C(C)=O)cc1COc1cccnc1[N+](=O)[O-]	-9	13	-7	24	11	-13
CC(C)c1ccc(NC(=O)Nc2nc(CN)cs2)cc1	-270	-58	6	-19	5	-52
COc1ccc2[nH]c3nc(SC(C)C)nnc3c2c1	-139	54*	-11	92*	-15	-161
Cc1ccc(-n2cc(CNCC3CC(=O)N(C4CC4)C3)c(-c3cccc(C)c3)n2)cc1 (configuration not stated)	-25	52*	-10	-5	-10	-40
O=C(COC(=O)c1c2c(nc3ccccc13)/C(=C\c1ccco1)CC2)NC1CCCC1	-23	8	-3	13	-28	-52
CC(=O)C1(O)CCC2C3CC(C)C4=CC(=O)C=CC4(C)C3(F)C(O)CC21C (configuration not stated)	-7	12	36	-6	71*	21
Cc1ccc(N2CCCCn3c2nc2c3c(=O)[nH]c(=O)n2C)cc1	4	-5	-2	-3	-2	13
CCC1CSC(Nc2ccc(C(=O)/C=C/c3ccc(Br)cc3)cc2)=N1 (configuration not stated)	20	-16	-27	57*	39	-34
O=C(CSCc1ccc(Cl)cc1)Nc1ccc(-c2nnc(-c3ccccc3)o2)cc1	51*	-25	-42	-59	40	-3
Cc1ccc(S(=O)(=O)N2[C@@H](c3ccc(Br)cc3)C(C(=O)O)=CC[C@H]2c2ccc(Cl)c(Cl)c2)cc1	11	62*	8	37	20	11
CCN(CC)CC(O)Cn1c(C)c(-c2ccccc2)c2cc([N+](=O)[O-])ccc21 (configuration not stated)	75*	-38	-14	-12	-2	-8
COC(=O)c1c(C)[nH]c(C(=O)C(C)OC(=O)C2CC(=O)N(c3ccc(C)cc3)C2)c1C (configuration not stated)	34	54*	8	24	6	-2
CN(C)C(=O)c1ccc(SC(=S)NCc2ccccc2)cc1	85*	20	-6	15	8	4
